# Measured values reported in the supplement of paper PMC10849652.
# Of roughly 8,800 targets only a part is listed; those with a hit were picked by preference. About 0.5% of all pairs of compound and target were hits. Values without a mark were called inactive.
# Experiments:
# Assay in all cases: log2 fold change, soluble protein after heating vs DMSO (PISA); higher = thermal stabilisation; K562 lysate, 10 uM; active = over 0.2 and 3.5 SD of the protein, either way, in both replicates (recomputed)
# [1] = compound: CN1CC[C@H](c2c(O)cc(O)c3c(=O)cc(-c4ccccc4Cl)oc23)[C@H](O)C1 [alvocidib]
# Procedure, shortened: (§1)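 Soluble protein was defined as the supernatant remaining after 21,000xg for 90 min, following pooling of heated aliquots and adjustment to 0.5% NP-40 at 4°C. Before that, crude K562 extract at 1 mg/mL protein in PBS pH 7.4 with 1 mM MgCl2 was treated with 10 μM compound for 30 min and heated for 3 min across 48°C-58°C. Quantification used TMTpro 16plex LC-MS/MS with channel sums equalised, and values are log-two fold changes in thermal stability relative to solvent controls from duplicates.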
# [2] = compound: CN1CCc2c(c3ccccc3n2Cc2ccc(C(=O)NO)cc2)C1 [Tubastatin A]
# Procedure, shortened: as §1
# [3] = compound: CNC(=O)C1=CC=CC=C1NC2=NC(=NC=C2Cl)NC3=C(C=C(C=C3)N4CCOCC4)OC
# Procedure, shortened: as §1
# [4] = compound: CNC(=O)c1ccc(Nc2ncc(C(F)(F)F)c(NCc3nccnc3N(C)S(C)(=O)=O)n2)cc1 [defactinib]
# Procedure, shortened: as §1
# [5] = compound: CNc1nc(-c2ccc3c(N)n[nH]c3c2)cc(N2C[C@@H](C(=O)NC3CCCCC3)CC[C@H]2C)n1
# Procedure, shortened: as §1
# [6] = compound: COC(=O)N[C@@H](C)CNc1nccc(-c2cn(C(C)C)nc2-c2cc(Cl)cc(NS(C)(=O)=O)c2F)n1 [encorafenib]
# Procedure, shortened: as §1
# [7] = compound: COC(=O)[C@H](CCSC)NC(=O)C1=C(C=C(C=C1)NC[C@H](CS)N)C2=CC=CC=C2
# Procedure, shortened: as §1
# [8] = compound: COc1cc(Nc2ncc3c(n2)-c2ccc(Cl)cc2C(c2c(F)cccc2OC)=NC3)ccc1C(=O)O [alisertib]
# Procedure, shortened: as §1
# [9] = compound: COc1cc2nc(-c3cc(F)ccc3O)nc(N[C@@H]3CNC[C@H]3C(C)(C)O)c2cc1OC
# Procedure, shortened: as §1
# [10] = compound: COc1cc2ncnc(Nc3ccc(F)c(Cl)c3)c2cc1OCCCN1CCOCC1 [gefitinib]
# Procedure, shortened: as §1
# [11] = compound: CS(=O)(=O)CCNCc1ccc(-c2ccc3ncnc(Nc4ccc(OCc5cccc(F)c5)c(Cl)c4)c3c2)o1 [lapatinib]
# Procedure, shortened: as §1
# [12] = compound: CS(=O)(=O)N1CCN(Cc2cc3nc(-c4cccc5[nH]ncc45)nc(N4CCOCC4)c3s2)CC1 [pictilisib]
# Procedure, shortened: as §1
# [13] = compound: C[C@@H](Oc1cc(-c2cnn(C3CCNCC3)c2)cnc1N)c1c(Cl)ccc(F)c1Cl [crizotinib]
# Procedure, shortened: as §1
# [14] = compound: C[C@H](C1=CC=C(C=C1)C(=O)NC2=C3C=CNC3=NC=C2)N
# Procedure, shortened: as §1
# [15] = compound: C[C@H](Nc1ncnc2nc[nH]c12)c1cc2cccc(Cl)c2c(=O)n1-c1ccccc1 [duvelisib]
# Procedure, shortened: as §1
# [16] = compound: Cc1cc(Nc2cc(CN3CCOCC3)c3nc(C)c(Cc4ccc(Cl)cc4F)n3n2)n[nH]1 [gandotinib]
# Procedure, shortened: as §1
# [17] = compound: Cc1cc(Nc2cc(N3CCN(C)CC3)nc(Sc3ccc(NC(=O)C4CC4)cc3)n2)n[nH]1 [tozasertib]
# Procedure, shortened: as §1
# [18] = compound: Cc1ccc(-n2nc(C(C)(C)C)cc2NC(=O)Nc2ccc(OCCN3CCOCC3)c3ccccc23)cc1 [doramapimod]
# Procedure, shortened: as §1
# [19] = compound: Cc1ccc(NC(=O)c2ccc(CN3CC[C@H](N(C)C)C3)c(C(F)(F)F)c2)cc1Nc1nccc(-c2cncnc2)n1 [bafetinib]
# Procedure, shortened: as §1
# [20] = compound: Cc1cccc(CC(=O)N2CCc3c2ccc(-c2cn(C)c4ncnc(N)c24)c3F)n1
# Procedure, shortened: as §1
# Chain of UniProt Q15125 (Q15125 whole entry, looked up): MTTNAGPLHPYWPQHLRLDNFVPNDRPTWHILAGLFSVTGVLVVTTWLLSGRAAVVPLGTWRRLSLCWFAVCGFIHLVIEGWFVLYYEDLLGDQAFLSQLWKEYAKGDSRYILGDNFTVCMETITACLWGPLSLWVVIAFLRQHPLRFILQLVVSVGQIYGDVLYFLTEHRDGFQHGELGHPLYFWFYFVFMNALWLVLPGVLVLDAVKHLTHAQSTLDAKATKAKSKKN
# Chain of UniProt P49356 (P49356 whole entry, looked up): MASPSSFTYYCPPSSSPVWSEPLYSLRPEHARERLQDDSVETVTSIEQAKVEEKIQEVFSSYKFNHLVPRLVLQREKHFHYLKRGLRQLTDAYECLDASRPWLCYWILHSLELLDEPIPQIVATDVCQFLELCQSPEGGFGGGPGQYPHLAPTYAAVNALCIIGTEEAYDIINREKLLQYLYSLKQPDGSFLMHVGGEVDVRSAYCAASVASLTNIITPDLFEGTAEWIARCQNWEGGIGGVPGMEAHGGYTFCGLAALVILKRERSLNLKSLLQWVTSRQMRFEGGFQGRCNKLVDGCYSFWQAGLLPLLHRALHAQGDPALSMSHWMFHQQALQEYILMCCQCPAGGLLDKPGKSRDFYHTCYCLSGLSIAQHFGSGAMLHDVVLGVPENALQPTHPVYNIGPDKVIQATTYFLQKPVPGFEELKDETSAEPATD
# Chain of UniProt P23919 (P23919 whole entry, looked up): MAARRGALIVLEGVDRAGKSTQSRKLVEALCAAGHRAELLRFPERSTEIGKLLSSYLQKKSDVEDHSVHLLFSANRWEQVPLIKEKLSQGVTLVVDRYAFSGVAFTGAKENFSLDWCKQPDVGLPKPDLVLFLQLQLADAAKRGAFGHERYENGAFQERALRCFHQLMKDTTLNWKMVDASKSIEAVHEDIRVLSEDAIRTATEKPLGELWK
# Chain of UniProt Q8N9F7 (Q8N9F7 whole entry, looked up): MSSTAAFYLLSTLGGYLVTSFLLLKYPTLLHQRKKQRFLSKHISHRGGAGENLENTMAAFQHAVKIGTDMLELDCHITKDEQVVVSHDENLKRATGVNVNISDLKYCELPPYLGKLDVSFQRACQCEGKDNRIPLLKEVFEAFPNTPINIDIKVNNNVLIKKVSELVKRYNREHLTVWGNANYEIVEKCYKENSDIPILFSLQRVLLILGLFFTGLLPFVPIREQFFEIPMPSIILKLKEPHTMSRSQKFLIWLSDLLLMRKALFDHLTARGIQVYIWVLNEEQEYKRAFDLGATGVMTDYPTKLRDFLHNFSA
# Chain of UniProt Q92562 (Q92562 whole entry, looked up): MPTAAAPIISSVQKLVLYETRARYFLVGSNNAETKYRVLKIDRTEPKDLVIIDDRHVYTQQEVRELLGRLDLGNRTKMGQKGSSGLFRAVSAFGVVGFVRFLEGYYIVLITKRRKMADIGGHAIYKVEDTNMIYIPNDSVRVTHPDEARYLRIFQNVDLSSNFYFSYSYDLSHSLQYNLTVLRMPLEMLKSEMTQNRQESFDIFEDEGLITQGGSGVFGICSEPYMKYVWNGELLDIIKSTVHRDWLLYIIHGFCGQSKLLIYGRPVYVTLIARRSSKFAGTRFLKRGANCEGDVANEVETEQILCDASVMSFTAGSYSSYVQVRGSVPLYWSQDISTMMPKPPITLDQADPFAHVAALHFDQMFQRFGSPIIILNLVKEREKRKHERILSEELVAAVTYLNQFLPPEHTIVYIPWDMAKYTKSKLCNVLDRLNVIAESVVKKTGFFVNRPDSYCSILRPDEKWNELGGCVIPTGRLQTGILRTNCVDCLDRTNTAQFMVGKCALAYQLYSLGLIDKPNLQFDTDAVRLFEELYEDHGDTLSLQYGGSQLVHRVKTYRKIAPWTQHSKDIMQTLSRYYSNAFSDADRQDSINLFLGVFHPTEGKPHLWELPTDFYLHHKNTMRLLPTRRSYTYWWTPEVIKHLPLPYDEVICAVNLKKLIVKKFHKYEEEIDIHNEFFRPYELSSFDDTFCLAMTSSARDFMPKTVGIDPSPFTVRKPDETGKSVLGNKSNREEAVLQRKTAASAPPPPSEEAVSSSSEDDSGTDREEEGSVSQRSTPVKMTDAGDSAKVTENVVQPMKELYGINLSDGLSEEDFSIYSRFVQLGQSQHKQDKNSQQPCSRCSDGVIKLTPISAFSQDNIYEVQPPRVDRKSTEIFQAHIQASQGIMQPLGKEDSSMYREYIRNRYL
# Chain of UniProt Q6IPR1 (Q6IPR1 whole entry, looked up): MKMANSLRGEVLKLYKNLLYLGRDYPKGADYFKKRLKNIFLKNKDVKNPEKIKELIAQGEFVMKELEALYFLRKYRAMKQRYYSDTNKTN
# Chain of UniProt Q5VTE0 (Q5VTE0 whole entry, looked up): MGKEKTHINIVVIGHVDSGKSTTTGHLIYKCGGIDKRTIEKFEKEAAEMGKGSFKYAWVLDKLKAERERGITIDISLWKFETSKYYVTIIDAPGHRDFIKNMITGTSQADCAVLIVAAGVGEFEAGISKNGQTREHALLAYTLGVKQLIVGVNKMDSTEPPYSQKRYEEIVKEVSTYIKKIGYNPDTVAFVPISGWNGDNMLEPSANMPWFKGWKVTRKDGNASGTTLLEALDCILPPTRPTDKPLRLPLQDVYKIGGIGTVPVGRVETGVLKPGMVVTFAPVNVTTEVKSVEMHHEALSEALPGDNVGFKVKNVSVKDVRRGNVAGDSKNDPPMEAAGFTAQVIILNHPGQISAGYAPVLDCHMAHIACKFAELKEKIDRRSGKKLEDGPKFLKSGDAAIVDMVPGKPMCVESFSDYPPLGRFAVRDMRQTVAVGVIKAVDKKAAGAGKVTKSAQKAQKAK
# Chain of UniProt O43768 (O43768 whole entry, looked up): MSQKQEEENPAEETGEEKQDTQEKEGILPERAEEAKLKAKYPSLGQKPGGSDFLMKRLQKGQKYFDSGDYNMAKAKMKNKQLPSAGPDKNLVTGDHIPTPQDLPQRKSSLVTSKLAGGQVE
# Chain of UniProt Q8NEZ5 (Q8NEZ5 whole entry, looked up): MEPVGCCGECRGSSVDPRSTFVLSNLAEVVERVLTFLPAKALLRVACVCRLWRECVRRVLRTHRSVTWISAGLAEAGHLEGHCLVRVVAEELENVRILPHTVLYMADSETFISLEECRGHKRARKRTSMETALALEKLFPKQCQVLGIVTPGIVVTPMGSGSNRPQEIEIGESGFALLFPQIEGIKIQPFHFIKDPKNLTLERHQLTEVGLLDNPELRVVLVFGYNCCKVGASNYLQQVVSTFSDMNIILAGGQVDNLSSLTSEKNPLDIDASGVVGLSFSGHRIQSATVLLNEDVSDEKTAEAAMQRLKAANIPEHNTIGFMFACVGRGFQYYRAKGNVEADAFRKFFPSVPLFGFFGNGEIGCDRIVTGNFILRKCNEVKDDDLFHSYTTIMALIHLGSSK
# Chain of UniProt Q9GZT9 (Q9GZT9 whole entry, looked up): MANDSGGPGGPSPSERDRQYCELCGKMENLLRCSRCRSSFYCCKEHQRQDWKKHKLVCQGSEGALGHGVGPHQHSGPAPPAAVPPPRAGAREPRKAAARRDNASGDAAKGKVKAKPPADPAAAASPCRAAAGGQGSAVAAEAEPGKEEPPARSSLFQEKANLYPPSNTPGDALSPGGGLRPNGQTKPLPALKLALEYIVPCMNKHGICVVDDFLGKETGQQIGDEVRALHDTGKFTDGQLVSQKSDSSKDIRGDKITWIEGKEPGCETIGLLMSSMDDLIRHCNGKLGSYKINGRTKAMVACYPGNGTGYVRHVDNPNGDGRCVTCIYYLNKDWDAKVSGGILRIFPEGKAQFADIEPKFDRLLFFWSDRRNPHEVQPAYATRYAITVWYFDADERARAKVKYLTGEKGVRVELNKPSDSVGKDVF
# Chain of UniProt Q9NX74 (Q9NX74 whole entry, looked up): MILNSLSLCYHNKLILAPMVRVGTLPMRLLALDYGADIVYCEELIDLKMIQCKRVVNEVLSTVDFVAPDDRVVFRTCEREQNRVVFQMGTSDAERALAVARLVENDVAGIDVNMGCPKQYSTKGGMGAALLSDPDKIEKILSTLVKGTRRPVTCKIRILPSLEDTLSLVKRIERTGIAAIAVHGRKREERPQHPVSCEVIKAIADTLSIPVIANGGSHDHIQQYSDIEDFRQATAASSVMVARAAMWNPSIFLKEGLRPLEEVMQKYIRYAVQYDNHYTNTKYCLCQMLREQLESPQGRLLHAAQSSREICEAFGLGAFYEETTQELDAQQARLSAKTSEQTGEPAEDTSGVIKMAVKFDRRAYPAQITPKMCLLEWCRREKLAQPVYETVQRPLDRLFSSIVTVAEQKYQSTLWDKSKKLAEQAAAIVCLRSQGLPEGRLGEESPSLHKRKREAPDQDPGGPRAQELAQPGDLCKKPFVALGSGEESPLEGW
# Chain of UniProt P85037 (P85037 whole entry, looked up): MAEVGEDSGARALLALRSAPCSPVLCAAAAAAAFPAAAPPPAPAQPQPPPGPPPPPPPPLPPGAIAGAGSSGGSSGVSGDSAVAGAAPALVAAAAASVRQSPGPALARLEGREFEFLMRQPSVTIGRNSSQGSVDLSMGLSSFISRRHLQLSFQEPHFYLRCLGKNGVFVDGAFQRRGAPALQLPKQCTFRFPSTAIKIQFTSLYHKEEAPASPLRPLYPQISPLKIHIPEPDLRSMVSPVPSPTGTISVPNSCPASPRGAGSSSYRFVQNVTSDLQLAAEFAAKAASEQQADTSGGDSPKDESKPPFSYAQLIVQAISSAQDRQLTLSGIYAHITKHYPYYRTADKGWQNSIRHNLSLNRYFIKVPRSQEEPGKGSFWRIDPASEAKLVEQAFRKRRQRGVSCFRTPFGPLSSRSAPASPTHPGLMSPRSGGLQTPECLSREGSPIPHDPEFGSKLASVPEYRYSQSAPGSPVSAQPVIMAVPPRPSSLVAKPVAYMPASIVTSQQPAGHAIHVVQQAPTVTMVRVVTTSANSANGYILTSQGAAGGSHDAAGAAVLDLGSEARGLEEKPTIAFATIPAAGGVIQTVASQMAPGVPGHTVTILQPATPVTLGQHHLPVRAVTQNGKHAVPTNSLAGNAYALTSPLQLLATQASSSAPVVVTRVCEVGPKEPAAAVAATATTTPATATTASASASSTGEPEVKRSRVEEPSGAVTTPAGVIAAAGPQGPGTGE
Target,log2 fold change [1],log2 fold change [2],log2 fold change [3],log2 fold change [4],log2 fold change [5],log2 fold change [6],log2 fold change [7],log2 fold change [8],log2 fold change [9],log2 fold change [10],log2 fold change [11],log2 fold change [12],log2 fold change [13],log2 fold change [14],log2 fold change [15],log2 fold change [16],log2 fold change [17],log2 fold change [18],log2 fold change [19],log2 fold change [20]
DVL2 (UniProt O14641),0.002,-0.079,-0.039,0.028,-0.027,-0.018,-0.036,0.003,-0.069,0.006,0.096,-0.037,-0.056,0.026,0,-0.107,-0.039,0.106,-0.232,0.054
GGT7 (UniProt Q9UJ14),-0.013,0.076,0.008,0.066,0.079,0.078,-0.065,-0.015,0.044,0.055,-0.024,-0.007,0.01,0.068,0.011,0.033,-0.03,-0.054,-0.09,0.042
FNTB (UniProt P49356),-0.003,0.048,-0.019,0.026,-0.056,-0.046,0.131,-0.034,-0.007,-0.031,0.027,-0.052,0.032,-0.047,0.143,0.055,-0.069,-0.053,-0.013,0.015
FDFT1 (UniProt P37268),0.002,-0.037,-0.033,-0.048,-0.018,0.047,-0.155,0.068,0.018,0.016,-0.037,-0.018,0.062,-0.045,0.19,0.207,-0.004,0,0.018,0.01
ERI1 (UniProt Q8IV48),0.008,0,0.026,0.004,-0.021,0.025,0.118,-0.015,-0.02,-0.007,0.037,-0.079,-0.017,0.047,-0.022,-0.123,-0.015,0.015,0.04,-0.051
EGLN1 (UniProt Q9GZT9),-0.017,-0.088,0.025,0.033,-0.026,0,0.091,0.009,0.022,-0.003,-0.075,0.031,-0.018,0.037,0.199,-0.036,0.034,0.006,0.001,-0.055
DTYMK (UniProt P23919),0.037,-0.095,0.01,-0.006,0.04,-0.061,0.283 (active),0.009,-0.007,-0.011,0.026,-0.003,-0.042,0.055,0.023,-0.135,0.01,0.045,0.007,-0.029
ENSA isoform 3 (UniProt O43768),0.015,-0.038,-0.012,0.03,-0.027,-0.024,-0.053,-0.014,0.001,0.001,0.021,0.02,0.058,0.103,0.049,-0.042,-0.027,-0.068,0.058,-0.103
EEF1A1P5 (UniProt Q5VTE0),-0.022,-0.065,-0.021,-0.015,-0.218,-0.027,0.127,0.023,0.009,0,-0.006,0.027,-0.026,-0.114,-0.098,0.044,-0.001,0.011,-0.017,0.117
"EED, A0A5F9ZI63",-0.007,-0.026,0.039,0.003,0.036,0.004,0.063,-0.01,0.013,-0.025,0.047,-0.014,-0.001,-0.041,-0.006,0.022,-0.01,0.006,0.033,0.076
EBP (UniProt Q15125),-0.003,0.004,0.087,0.028,0.291 (active),0.005,-0.016,-0.036,0.048,0.04,-0.044,-0.004,0.07,-0.269 (active),-0.093,0.1,-0.016,-0.127,-0.011,0
FREM2 (UniProt Q5SZK8),-0.114,0.068,-0.034,-0.005,-0.038,0.031,-0.022,0.098,-0.013,0.164,-0.077,0.046,-0.095,-0.318 (active),0.06,0.172,0.104,0.07,-0.135,0.218
GCDH (UniProt Q92947),0.018,-0.069,-0.049,0.004,0.057,-0.049,0.159,0.049,0.006,-0.004,0.016,0.012,-0.017,0.013,0.19,-0.005,0.007,-0.026,0.047,-0.004
ETFRF1 (UniProt Q6IPR1),0.025,0.032,-0.006,-0.071,0.021,–,–,0.003,-0.042,-0.009,0.021,-0.01,-0.004,0.112,-0.004,-0.087,–,-0.057,-0.039,-0.039
FOXK1 (UniProt P85037),-0.037,-0.116,0.025,0.003,0.059,0.009,0.09,0.016,0.014,0.003,0.006,-0.036,0.025,-0.024,-0.043,0.002,0.009,0.035,0.029,0.034
EXOC6 (UniProt Q8TAG9),-0.014,-0.092,0.013,0.008,-0.017,0.015,0.039,0.007,0.016,0.003,-0.017,-0.04,-0.121,-0.013,0,-0.166,0.029,0.004,-0.059,0.033
FBXO22 (UniProt Q8NEZ5),-0.027,-0.002,-0.074,0.01,-0.004,-0.014,-0.006,0.034,0.013,0.017,-0.035,-0.027,-0.035,0.035,-0.012,-0.03,0,0.034,-0.049,-0.039
GAMT (UniProt Q14353),0.025,-0.059,0.055,0.068,0.038,-0.028,0.039,0.018,-0.021,-0.035,0.02,-0.028,0,0.02,0.082,0.002,-0.02,0.09,0.062,-0.046
DST (UniProt Q03001),-0.047,0.033,-0.003,-0.094,0.114,0.018,0.048,0.003,0.033,0.046,-0.019,0.015,-0.02,-0.17,0.018,0.101,0.024,0.023,-0.137,0.246
DUS2 (UniProt Q9NX74),0.056,-0.084,0.013,0.016,-0.045,-0.027,0.352 (active),-0.007,0.013,0.026,-0.033,0.04,0.041,-0.032,0.018,-0.051,0.011,-0.01,-0.017,-0.009
FIG4 (UniProt Q92562),-0.106,0.012,-0.004,-0.039,-0.016,0.064,0.037,-0.145,0.079,0.148,-0.065,0.12,-0.016,0.039,-0.023,-0.099,-0.112,-0.067,-0.09,0.058
GDPD1 (UniProt Q8N9F7),0,-0.023,0.006,-0.03,0.046,0.059,-0.272 (active),-0.018,-0.027,-0.035,0.03,-0.042,-0.157,0.001,0.049,0.164,-0.029,0.027,0.022,0.007
FKBP1A (UniProt P62942),-0.296,0.047,0.06,0.144,0.034,0.005,-0.061,0.105,-0.076,-0.003,-0.011,-0.031,0.005,-0.814 (active),0.074,0.266,-0.037,-0.04,-0.111,0.15
"EPB41, A0A2R8Y6D0",-0.015,-0.033,0.114,0.098,-0.178,0.029,0.052,0.165,-0.014,0.407,0.008,-0.14,-0.085,-0.037,-0.086,0.031,0.068,-0.051,-0.031,-0.003
